Measurements as given in PubChem BioAssay AID1159580 (chemical genetic matrix, 2015).
About 2,000 (36%) of roughly 5,500 compounds were called active. Not shown: some 18% with an inconclusive outcome. No stated cut-off is given here; in the data, active means normalized growth mostly below about 0.91 (no sharp cut-off); inconclusive means no clear call, values can overlap the other calls; inactive means mostly above about 0.92. This is one part of the list.

Test: chemical genetic growth profiling, strain panel (AID 1159580);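 further: tested at 20 µM; growth read once vehicle control cultures reached saturation at 30 °C; 1 = growth at the plate median or of vehicle wells; lower values mean less growth of the strain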
Conditions: growth OD

Measured: normalized growth

COc1cc(OC)c2c3c1C(=O)c1c(OC)cc(C)c4c(OC)cc(c-3c14)C(C)(C)C2=O
inactive: S. cerevisiae deletion strains, locus YAL013W, strain DEP1, active compounds read low 1.02 | S. cerevisiae deletion strains, locus YBR021W, strain FUR4, active compounds read low 0.993 | S. cerevisiae deletion strains, locus YBR229C, strain ROT2, active compounds read low 1.02 | S. cerevisiae deletion strains, locus YCL029C, strain bik1, active compounds read low 0.993 | S. cerevisiae deletion strains, locus YDL035C, strain GPR1, active compounds read low 0.99 | S. cerevisiae deletion strains, locus YDL074C, strain BRE1, active compounds read low 0.991 | S. cerevisiae deletion strains, locus YDL101C, strain DUN1, active compounds read low 1.01 | S. cerevisiae deletion strains, locus YDL134C, strain PPH21, active compounds read low 1 | S. cerevisiae deletion strains, locus YDL185W, strain tfp1, active compounds read low 0.991 | S. cerevisiae deletion strains, locus YDL192W, strain arf1, active compounds read low 0.988 | S. cerevisiae deletion strains, locus YDR101C, strain arx1, active compounds read low 0.971 | S. cerevisiae deletion strains, locus YDR150W, strain NUM1, active compounds read low 1.01 | S. cerevisiae deletion strains, locus YDR162C, strain NBP2, active compounds read low 1.03 | S. cerevisiae deletion strains, locus YDR318W, strain mcm21, active compounds read low 0.98 | S. cerevisiae deletion strains, locus YDR388W, active compounds read low 0.989 | S. cerevisiae deletion strains, locus YDR502C, strain sam2, active compounds read low 0.981 | S. cerevisiae deletion strains, locus YEL061C, strain CIN8, active compounds read low 1.01 | S. cerevisiae deletion strains, locus YER110C, active compounds read low 0.988 | S. cerevisiae deletion strains, locus YER155C, strain BEM2, active compounds read low 1.01 | S. cerevisiae deletion strains, locus YER167W, strain BCK2, active compounds read low 0.987 | S. cerevisiae deletion strains, locus YGL078C, strain dbp3, active compounds read low 1 | S. cerevisiae deletion strains, locus YGL086W, strain mad1, active compounds read low 0.968 | S. cerevisiae deletion strains, locus YGL248W, strain PDE1, active compounds read low 1.01 | S. cerevisiae deletion strains, locus YGR078C, strain PAC10, active compounds read low 1.01 | S. cerevisiae deletion strains, locus YGR135W, strain pre9, active compounds read low 0.983 | S. cerevisiae deletion strains, locus YGR229C, strain SMI1, active compounds read low 0.997 | S. cerevisiae deletion strains, locus YGR252W, strain gcn5, active compounds read low 0.896 | S. cerevisiae deletion strains, locus YHR030C, strain SLT2, active compounds read low 1.01 | S. cerevisiae deletion strains, locus YHR079C, strain IRE1 (second series), active compounds read low 0.977 | S. cerevisiae deletion strains, locus YHR094C, strain hxt1, active compounds read low 0.985 | S. cerevisiae deletion strains, locus YHR129C, strain ARP1, active compounds read low 1.01 | S. cerevisiae deletion strains, locus YHR200W, strain rpn10, active compounds read low 0.989 | S. cerevisiae deletion strains, locus YIL066C, strain RNR3, active compounds read low 0.999 | S. cerevisiae deletion strains, locus YIL073C, strain SPO22, active compounds read low 0.924 | S. cerevisiae deletion strains, locus YIL125W, strain kgd1, active compounds read low 0.994 | S. cerevisiae deletion strains, locus YIR030C, strain dcg1, active compounds read low 0.979 | S. cerevisiae deletion strains, locus YJL095W, strain BCK1, active compounds read low 1.01 | S. cerevisiae deletion strains, locus YJL134W, strain LCB3, active compounds read low 1 | S. cerevisiae deletion strains, locus YJL168C, strain set2, active compounds read low 0.987 | S. cerevisiae deletion strains, locus YJL187C, strain SWE1 (second series), active compounds read low 1.01 | S. cerevisiae deletion strains, locus YJR043C, strain POL32, active compounds read low 0.993 | S. cerevisiae deletion strains, locus YJR075W, strain HOC1, active compounds read low 0.988 | S. cerevisiae deletion strains, locus YKL009W, strain mrt4, active compounds read low 0.979 | S. cerevisiae deletion strains, locus YKL068W, active compounds read low 0.992 | S. cerevisiae deletion strains, locus YKL085W, strain MDH1 (second series), active compounds read low 0.99 | S. cerevisiae deletion strains, locus YKL085W, strain MDH1, active compounds read low 0.99 | S. cerevisiae deletion strains, locus YKL190W, strain CNB1, active compounds read low 1 | S. cerevisiae deletion strains, locus YKR001C, strain vps1, active compounds read low 0.973 | S. cerevisiae deletion strains, locus YLR039C, strain RIC1, active compounds read low 1.01 | S. cerevisiae deletion strains, locus YLR058C, strain SHM2, active compounds read low 1.01 | S. cerevisiae deletion strains, locus YLR102C, strain apc9, active compounds read low 0.981 | S. cerevisiae deletion strains, locus YLR262C, strain YPT6, active compounds read low 0.995 | S. cerevisiae deletion strains, locus YLR268W, strain sec22, active compounds read low 0.973 | S. cerevisiae deletion strains, locus YLR330W, strain CHS5, active compounds read low 1.02 | S. cerevisiae deletion strains, locus YLR342W, strain FKS1 (second series), active compounds read low 0.967 | S. cerevisiae deletion strains, locus YLR371W, strain rom2, active compounds read low 0.99 | S. cerevisiae deletion strains, locus YLR418C, strain cdc73, active compounds read low 0.947 | S. cerevisiae deletion strains, locus YML016C, strain PPZ1, active compounds read low 1.01 | S. cerevisiae deletion strains, locus YML032C, strain rad52, active compounds read low 0.973 | S. cerevisiae deletion strains, locus YML124C, strain tub3, active compounds read low 0.985 | S. cerevisiae deletion strains, locus YMR078C, strain ctf18, active compounds read low 0.99 | S. cerevisiae deletion strains, locus YMR223W, strain ubp8, active compounds read low 0.969 | S. cerevisiae deletion strains, locus YMR263W, strain SAP30, active compounds read low 1.02 | S. cerevisiae deletion strains, locus YMR307W, strain GAS1, active compounds read low 0.977 | S. cerevisiae deletion strains, locus YNL067W, strain RPL9B, active compounds read low 1.01 | S. cerevisiae deletion strains, locus YNL128W, strain TEP1, active compounds read low 1.02 | S. cerevisiae deletion strains, locus YNL153C, strain GIM3, active compounds read low 1.02 | S. cerevisiae deletion strains, locus YNL233W, strain BNI4, active compounds read low 1.01 | S. cerevisiae deletion strains, locus YNL250W, strain rad50, active compounds read low 0.989 | S. cerevisiae deletion strains, locus YNL271C, strain bni1, active compounds read low 0.994 | S. cerevisiae deletion strains, locus YNL298W, strain CLA4, active compounds read low 0.99 | S. cerevisiae deletion strains, locus YNL307C, strain MCK1, active compounds read low 0.95 | S. cerevisiae deletion strains, locus YNL322C, strain KRE1, active compounds read low 1.01 | S. cerevisiae deletion strains, locus YNR052C, strain pop2, active compounds read low 0.985 | S. cerevisiae deletion strains, locus YOL006C, strain TOP1, active compounds read low 0.991 | S. cerevisiae deletion strains, locus YOL012C, strain htz1 1.08 | S. cerevisiae deletion strains, locus YOL147C, strain pex11, active compounds read low 0.994 | S. cerevisiae deletion strains, locus YOR061W, strain CKA2, active compounds read low 1 | S. cerevisiae deletion strains, locus YOR069W, strain VPS5, active compounds read low 1 | S. cerevisiae deletion strains, locus YOR136W, strain idh2, active compounds read low 0.987 | S. cerevisiae deletion strains, locus YOR144C, strain elg1, active compounds read low 0.991 | S. cerevisiae deletion strains, locus YOR184W, strain ser1, active compounds read low 0.952 | S. cerevisiae deletion strains, locus YOR316C, strain cot1, active compounds read low 0.981 | S. cerevisiae deletion strains, locus YPL055C, strain LGE1, active compounds read low 1.01 | S. cerevisiae deletion strains, locus YPL241C, strain CIN2, active compounds read low 1.01 | S. cerevisiae deletion strains, locus YPR119W, strain clb2, active compounds read low 0.988 | S. cerevisiae deletion strains, locus YPR141C, strain kar3, active compounds read low 0.986 | S. cerevisiae deletion strains, locus YPR163C, strain tif3, active compounds read low 0.989 | S. cerevisiae deletion strains, locus YPR167C, strain met16, active compounds read low 0.981 | S. cerevisiae deletion strains, strain wtn01, active compounds read low 0.95 | S. cerevisiae strains, strain wild type, active compounds read low 1
